The text below walks through data of PubChem BioAssay AID1347155 (National Center for Advancing Translational Sciences (NCATS), 2019).

Structures are written as SMILES. Where “and” joins values, the source holds several entries; their conditions need not be identical. Equal entries are not always repeated. Results filed as inconclusive are left out. Values without a mark were called inactive. Calls of active or inactive are those of the source. Calls follow the shape of the dose curve; as a rule, active = well fitted inhibition curve with a large enough effect; inconclusive = small, poorly fitted or top-dose-only effect; inactive = no such curve, though single readings can be large or run the other way. *1 amine or outer side, *2 acyl side, *3 side chain or, on linkers, in order; H or OH if unused. Where a SMILES comes first, the peptide text is derived from it. Bridges are numbered along the chain shown (N, C = ends). Roman numbers before positions name the chains, in order. [ ]: non-standard residue; d: D form. ξ: configuration not given here. Actinocin(9to1) = Cc1c2oc3c(C)ccc(C(=O)[*:1])c3nc-2c(C(=O)[*:2])c(N)c1=O; aThr = C[C@H](O)[C@H](N)C(=O)O; NMeV = CN[C@H](C(=O)O)C(C)C; ξNMeV = CNC(C(=O)O)C(C)C; ξV = CC(C)C(N)C(=O)O; Sar = CNCC(=O)O

The test concerns Zika virus NS2B-NS3 protease (linked). The test can be described thus: Optimization screen NINDS Rhodamine qHTS for Zika virus inhibitors: Linked NS2B-NS3 protease assay. The note with it: fluorogenic rhodamine substrate; series mostly up to 105 µM; activity change, negative = inhibition: at the top concentration. From the text:
Avindra Nath, Ph.D., National Institute of Neurological Disorders and Stroke (NINDS), Bethesda, MD
Radhakrishnan Padmanabhan, Ph.D., Georgetown University (GU), Washington D.C.
Zika Virus causes congenital defects, including microcephaly and is associated with Guillain-Barre syndrome, eningoencephalitis and myelitis in infected adult. […] Using a target-based approach, we hope to establish a screening paradigm to uncover novel, cell-active NS2B-NS3 protease (Zika Virus) specific inhibitors from NCATS' collection of small molecules using qHTS.
Four assay panel was created to identify potential Zika Virus inhibitors. Namely, (1) GU unlinked NS2B-NS3 AMC tagged protease qHTS, (2) GU unlinked NS2B-NS3 Rhodamine tagged protease qHTS, (3) NINDS linked NS2B-NS3 AMC tagged protease qHTS, (4) NINDS linked NS2B-NS3 Rhodamine tagged protease qHTS. Active compounds were re-acquired and re-screened to confirm inhibition. Inhibitors were further screened against various confirmatory and counterscreens in dose response format.
Early Translation Branch (ETB)
National Center for Advancing Translational Sciences (NCATS), Rockville, MD
National Institute of Health (NIH), Bethesda, Maryland
For the linked assay, Nath lab (NINDS) provided the purified linked NS2B-NS3 protease which is consists of hydrophilic domain of NS2B linked to the NS3 protease domain by a flexible (-GGGGSGGGG-) linker. Control compound aprotinin is obtained from Thermo Scientific (#78432; Waltham, Massachusetts). Rhodamine110 substrate ([N-Cbz]-Nle-Lys-Arg-Arg-Rhod110-Arg-Arg-Lys-Nle-[N-Cbz]) was purchased from either Genscript or Bachem.
1536-well Protease (Rhodamine110 Substrate) Assay:
Briefly, 3 microL of enzyme (25 nM final concentration), in assay buffer (10 mM Tris-HCl pH 8.0 with 0.01% Tween 20) were dispensed into a 1,536-well solid-bottom black plate (Greiner Bio One, Monroe, NC). Twenty-three nL of compounds (final concentration range 7.28 nM to 114 microM) or control Aprotinin (final concentration range 3.47 nM to 114 microM) were transferred via Wako Pin-tool (Wako Automation, Richmond, VA). Samples were incubated (room temperature, protected from light) for 15 minutes followed by a 1 microL Rhodamine110 substrate addition (1.5 microM final concentration). Plates were then immediately read on a ViewLux High-throughput CCD imager (PerkinElmer, Waltham, MA) equipped with FITC fluorescence optics (480(20) nm excitation, 540(25) nm emission), then incubated (room temperature, protected from light) for 15 minutes (~15% conversion). The change in fluorescence intensity over the 15-minute reaction period was normalized against no-inhibitor and no-enzyme controls and the resulting percent inhibition data were fitted to a 4-parameter Hill equation. Aprotinin was used as intraplate control.
For orientation: Quantitative high-throughput screening tests each substance at several concentrations.
As for `CO[C@H]1C[C@H](O[C@@H]2/C(C)=C/C[C@@H]3C[C@@H](C[C@]4(CC[C@H](C)[C@@H](C5CCCCC5)O4)O3)OC(=O)[C@@H]3C=C(C)/C(=N/O)[C@H]4OC/C(=C\C=C\[C@@H]2C)[C@]43O)O[C@@H](C)[C@@H]1O`, the “activity change, negative = inhibition” value was -47.8%.

For the compound `C[S+](CC[C@H](N)C(=O)O)C[C@H]1O[C@@H](n2cnc3c(N)ncnc32)[C@H](O)[C@H]1O` (stereo not given in full), the “activity change, negative = inhibition” value was -26.9%.

Take `O=C1c2c(O)ccc([N+](=O)[O-])c2C(=O)c2c([N+](=O)[O-])ccc(O)c21`: the Potency was 12.7 µM (active) and 6.39 µM (active). Take `COc1c(C)c2c(c(O)c1C/C=C(\C)CCC(=O)OCCN1CCOCC1)C(=O)OC2`: the “activity change, negative = inhibition” value was 20.5%. In the case of `CC[C@@H](C)[C@H]1O[C@]2(CC[C@H]1C)C[C@@H]1C[C@@H](CC=C(C)[C@@H](O[C@H]3C[C@H](OC)[C@@H](O[C@H]4C[C@H](OC)[C@@H](O)[C@H](C)O4)[C@H](C)O3)[C@@H](C)C=CC=C3CO[C@@H]4[C@H](O)C(C)=C[C@@H](C(=O)O1)[C@]34O)O2`, the Potency is 39.3 µM (active). For `CC=CCC(C)C(O)C1C(=O)NC(CC)C(=O)N(C)CC(=O)N(C)C(CC(C)C)C(=O)NC(C(C)C)C(=O)N(C)C(CC(C)C)C(=O)NC(C)C(=O)NC(C)C(=O)N(C)C(CC(C)C)C(=O)N(C)C(CC(C)C)C(=O)N(C)C(C(C)C)C(=O)N1C` (stereo not given), the “activity change, negative = inhibition” value is 23.1%. Same read-out and setting: for `Nc1ncnc2c1ncn2[C@@H]1O[C@H](C[C@@H](N)CC[C@H](N)C(=O)O)[C@@H](O)[C@H]1O` the value was 3.64%; for `Cc1ccccc1CNc1ncnc2c1ncn2C1OC(CO)C(O)C1O` (stereo not given), -2.08%; for `O=C1c2cccc3c2[C@@H](CCC3)CN1[C@@H]1CN2CCC1CC2`, 0.103%.

In the case of `CO[C@H]1C[C@@H](O[C@@H]2/C(C)=C/C[C@@H]3C[C@@H](C[C@]4(CC[C@H](C)[C@@H](C5CCCCC5)O4)O3)OC(=O)[C@@H]3C=C(C)/C(=N/O)[C@H]4OC/C(=C\C=C\[C@@H]2C)[C@]43O)O[C@@H](C)[C@H]1O`, the Potency was 24.8 µM (active). The same measure, in the same setting: the value for `O=C(Nc1ccc([N+](=O)[O-])cc1Cl)c1cc(Cl)ccc1O` was 9.87 µM (active). With `OC(c1cc(C(F)(F)F)nc2c(C(F)(F)F)cccc12)C1CCCCN1` (stereo not given), the “activity change, negative = inhibition” value is 6.78%. Take `Oc1cc2ccccc2c2ccccc12`: the Potency is 63.9 µM (active). `Nc1ccn([C@@H]2O[C@H](CO)[C@@H](O)C2(F)F)c(=O)n1`: the “activity change, negative = inhibition” value is -14.2% [at 228 µM]. On the same count and under the same terms, for `CCC(CC)(NC(=O)C(C)C)C(=O)N[C@@H](CCCN=C(N)N)C(=O)NC1(C(=O)NC(c2ccc(F)cc2)c2ccc(F)cc2)CCCC1` the value was 1.29%; for `CCOc1ccc(C2C(=O)N(C3CCCCCC3)CC(=O)N2CCc2ccc(Cl)cc2)cc1OC` (stereo not given), 8.87%. Take `Cc1c2oc3c(C)ccc(C(=O)N[C@@H]4C(=O)N[C@H](C(C)C)C(=O)N5CCC[C@H]5C(=O)N(C)CC(=O)N(C)[C@@H](C(C)C)C(=O)O[C@@H]4C)c3nc-2c(C(=O)N[C@@H]2C(=O)N[C@H](C(C)C)C(=O)N3CCC[C@H]3C(=O)N(C)CC(=O)N(C)[C@@H](C(C)C)C(=O)O[C@@H]2C)c(N)c1=O` (I: T[dV]P[Sar][NMeV] / II: T[dV]P[Sar][NMeV]; ester I:1-I:C, II:1-II:C; linker I:N-II:N via Actinocin(9to1)): the Potency entry is “inactive”. As to `CC[C@@H]1O[C@]2(C=C[C@@H]1C)C[C@H]1C[C@H](CC=C(C)[C@@H](O[C@@H]3C[C@H](OC)[C@H](O[C@@H]4C[C@H](OC)[C@H](O)[C@H](C)O4)[C@H](C)O3)[C@@H](C)C=CC=C3CO[C@@H]4[C@@H](O)C(C)=C[C@@H](C(=O)O1)[C@]34O)O2`, the “activity change, negative = inhibition” value is 24.5% [at 48 µM]. On the same count and under the same terms, the value for `CC(C)C[C@@H](NC(=O)[C@H](Cc1ccccc1)NC(=O)c1cnccn1)B(O)O` was -11.7% [at 228 µM]. Consider `CNC(=O)c1cc(Oc2ccc(NC(=O)Nc3ccc(Cl)c(C(F)(F)F)c3)cc2)ccn1`, for which the Potency is 16 µM (active). Consider `O=C(O)c1ccc(-n2nc(-c3ccccc3O)nc2-c2ccccc2O)cc1`, for which the Potency is 8.79 µM (active). As for `C[C@H]1O[C@@H](O[C@H]2[C@@H](O)C[C@H](O[C@H]3[C@@H](O)C[C@H](O[C@H]4CC[C@@]5(C)[C@H](CC[C@@H]6[C@@H]5C[C@@H](O)[C@]5(C)[C@@H](C7=CC(=O)OC7)CC[C@]65O)C4)O[C@@H]3C)O[C@@H]2C)C[C@H](O)[C@@H]1O`, the “activity change, negative = inhibition” value is -1.02% [at 228 µM]. For `O[C@@H](c1cc(C(F)(F)F)nc2c(C(F)(F)F)cccc12)[C@H]1CCCCN1`, the “activity change, negative = inhibition” value was 10.6%. The same measure, in the same setting: the value for `Cc1c2oc3c(C)ccc(C(=O)N[C@@H]4C(=O)NC(C(C)C)C(=O)N5CCC[C@H]5C(=O)N(C)CC(=O)N(C)C(C(C)C)C(=O)O[C@@H]4C)c3nc-2c(C(=O)N[C@@H]2C(=O)NC(C(C)C)C(=O)N3CCC[C@H]3C(=O)N(C)CC(=O)N(C)C(C(C)C)C(=O)O[C@@H]2C)c(N)c1=O` (stereo not given in full) (I: T[ξV]P[Sar][ξNMeV] / II: T[ξV]P[Sar][ξNMeV]; ester I:1-I:C, II:1-II:C; linker I:N-II:N via Actinocin(9to1)) was 8.56%.

Regarding `Cc1c2oc3c(C)ccc(C(=O)N[C@@H]4C(=O)N[C@@H](C(C)C)C(=O)N5CCC[C@@H]5C(=O)N(C)CC(=O)N(C)[C@@H](C(C)C)C(=O)O[C@H]4C)c3nc-2c(C(=O)N[C@@H]2C(=O)N[C@@H](C(C)C)C(=O)N3CCC[C@@H]3C(=O)N(C)CC(=O)N(C)[C@@H](C(C)C)C(=O)O[C@H]2C)c(N)c1=O` (I: [aThr]V[dP][Sar][NMeV] / II: [aThr]V[dP][Sar][NMeV]; ester I:1-I:C, II:1-II:C; linker I:N-II:N via Actinocin(9to1)), the “activity change, negative = inhibition” value is -4.07%.

`CCc1nc(N)nc(N)c1-c1ccc(Cl)cc1`: the Potency result was “inactive”. With `CC(=O)Nc1ccc([C@H](C)C(=O)Nc2ncc(C(C)C)s2)cc1`, the “activity change, negative = inhibition” value was 1.33%.

For `Cn1cnc([N+](=O)[O-])c1Sc1ncnc2nc[nH]c12`, the Potency entry was “inactive”. On to `CC1O[C@@H](O[C@@H]2C(O)C[C@H](O[C@@H]3C(O)C[C@@H](OC4CC[C@@]5(C)C6CC(O)[C@@]7(C)C(C8=CC(=O)OC8)CC[C@@]7(O)C6CC[C@@H]5C4)OC3C)OC2C)CC(O)[C@H]1O` (stereo not given in full), for which the “activity change, negative = inhibition” value is 9.11%. On the same count and under the same terms, the value for `CC1OC(OC2C(O)CC(OC3C(O)CC(OC4CCC5(C)C(CCC6C5CC(O)C5(C)C(C7=CC(=O)OC7)CCC65O)C4)OC3C)OC2C)CC(O)C1O` (stereo not given) was 8.89% [at 228 µM]. For `Nc1nc(=S)c2[nH]cnc2[nH]1`, the Potency entry is “inactive”. For `CCCCOc1ccc(C2C(=O)N(C3CCCCC3)CC(=O)N2C2CCCCC2)cc1` (stereo not given), the “activity change, negative = inhibition” value was 1.48%.

For `C[C@H]1O[C@@H](O[C@H]2CC[C@@]3(C)[C@H](CC[C@@H]4[C@@H]3C[C@@H](O)[C@]3(C)[C@@H](C5=CC(=O)OC5)CC[C@]43O)C2)C[C@H](O)[C@@H]1O[C@H]1C[C@H](O)[C@H](O[C@H]2C[C@H](O)[C@H](O[C@@H]3O[C@H](CO)[C@@H](O)[C@H](O)[C@H]3O)[C@@H](C)O2)[C@@H](C)O1`, the “activity change, negative = inhibition” value was 6.52%.

As to `NC(=O)C(=O)O`, the “activity change, negative = inhibition” value is 6.13%. Still for that read-out and setting: the value for `CCOc1ccc(C2C(=O)N(C3CCCCC3)CC(=O)N2Cc2ccc(F)cc2)cc1OC` (stereo not given) was -2.05%; that for `CC(C)C[C@H](NC(=O)[C@H](Cc1ccccc1)NC(=O)c1cnccn1)B(O)O` was -2.87%. Regarding `CC(C)(C)CC(C)(C)c1ccc(OCCOCC[N+](C)(C)Cc2ccccc2)cc1`, the Potency result was “inactive”. For `C[C@H]1O[C@@H](O[C@H]2[C@@H](O)C[C@H](O[C@H]3[C@@H](O)C[C@H](O[C@H]4CC[C@]5(C)C6C[C@@H](O)[C@]7(C)[C@@H](C8=CC(=O)OC8)CC[C@]7(O)C6CC[C@@H]5C4)O[C@@H]3C)O[C@@H]2C)C[C@H](O)[C@@H]1O` (stereo not given in full), the “activity change, negative = inhibition” value was 1.78%.

In the case of `COc1c2occc2cc2ccc(=O)oc12`, the “activity change, negative = inhibition” value was -34.5%.

Consider `S=c1nc[nH]c2nc[nH]c12`, for which the Potency entry is “inactive”.
